Test results from PubChem BioAssay (NCATS).
Results filed as inconclusive are left out. Calls of active or inactive are those of the source. Calls follow the shape of the dose curve; as a rule, active = well fitted inhibition curve with a large enough effect; inconclusive = small, poorly fitted or top-dose-only effect; inactive = flat fitted curve, though single readings scatter.

Columns and labels:
Experiment in all cases: qHTS profiling for inhibitors of Plasmodium falciparum proliferation (AID 504749); also: nearly all actives have a fitted effect of over 60% in size
Conditions in all cases: P. falciparum in erythrocytes, SYBR Green DNA, 72 h; series mostly up to 28.7 µM
[1] = tested on: CP250
In short: (§1)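 SYBR Green fluorescence (ex 485 nm, em 535 nm) reports parasite DNA after 72 h compound exposure of infected red cells at 0.3% parasitemia, 2.5% hematocrit; signal normalized to 0.29 uM artemisinin and vehicle wells.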

[2] = tested on: CP252
In short: as §1

[3] = tested on: CP256
In short: as §1

[4] = tested on: CP260
In short: as §1

[5] = tested on: CP262
In short: as §1

[6] = tested on: CP265
In short: as §1

[7] = tested on: CP266
In short: as §1

[8] = tested on: CP268
In short: as §1

[9] = tested on: CP269
In short: as §1

[10] = tested on: CP286
In short: as §1

Measured: Potency

C=CCN1CCCC1CNC(=O)c1cc(S(N)(=O)=O)cc(OC)c1OC (stereo not given)
inactive: all assays above

CN[C@@H]1[C@H](O[C@H]2[C@H](O[C@H]3[C@H](O)[C@@H](O)[C@H](N=C(N)N)[C@@H](O)[C@@H]3N=C(N)N)O[C@@H](C)[C@]2(O)C=O)O[C@@H](CO)[C@H](O)[C@H]1O
inactive: all assays above

CN(C)CCOc1ccc(/C(=C(/CCCl)c2ccccc2)c2ccccc2)cc1
inactive: all assays above

O=C(O)/C=C/C(=O)Nc1ccc(S(=O)(=O)Nc2nccs2)cc1
inactive: all assays above

C=CCOc1ccc(CC(=O)O)cc1Cl
inactive: all assays above

CCOc1ccc(NC(=S)Nc2ccc(OCC)cc2)cc1
inactive: all assays above

Nc1nccs1
inactive: all assays above

CC(=O)[C@H]1CC[C@H]2[C@@H]3C=CC4=CC(=O)CC[C@@]4(C)[C@H]3CC[C@]12C
inactive: all assays above

CCOC(=O)c1cc(-c2ccccc2)nc2ccc(C)cc12
inactive: all assays above

CCCc1nc(C(C)(C)O)c(C(=O)OCc2oc(=O)oc2C)n1Cc1ccc(-c2ccccc2-c2nn[nH]n2)cc1
inactive: all assays above

CC(C)CCC[C@@H](C)[C@H]1CC[C@H]2[C@@H]3CC[C@@H]4C[C@H](O)CC[C@]4(C)[C@H]3CC[C@]12C
inactive: all assays above

CCCCCCCCCCCCCCCCCC[N+](C)(C)CCC[Si](OC)(OC)OC
inactive: all assays above

O=C1c2ccccc2C(=O)C1c1ccc(F)cc1
inactive: all assays above

Cc1cc(C(=O)NCCc2ccc(S(=O)(=O)NC(=O)NN3CCCCCC3)cc2)no1
inactive: all assays above

O=C1NCCN1c1ncc([N+](=O)[O-])s1
inactive: all assays above

CC1CC(O)CC(C)(C)C1 (stereo not given)
inactive: all assays above

CCC(Cc1c(I)cc(I)c(O)c1I)C(=O)O (stereo not given)
inactive: all assays above

CCCCCCCCCCCCCCCCCC(=O)OCC(C)O (stereo not given)
inactive: all assays above

O=P(O)(O)OC[C@H]1O[C@](O)(COP(=O)(O)O)[C@@H](O)[C@@H]1O
inactive: all assays above

CCc1ccc(S(=O)(=O)O)cc1
inactive: all assays above

COc1ccc(C(=O)c2ccc(C)cc2)c(O)c1
inactive: all assays above

CC(=O)Oc1cccc(C(=O)O)c1OC(C)=O
inactive: all assays above

CCOC(C)OCC
inactive: all assays above

CC/C=C\C/C=C\C/C=C\C/C=C\C/C=C\CCCC(=O)O
inactive: all assays above

O=S(=O)(O)CCCS(=O)(=O)O
inactive: all assays above

CC/C=C\C/C=C\C/C=C\CCCCCCCC(=O)O
inactive: all assays above

CCCCCCCCCC(=O)NO
inactive: all assays above

CC(C)(COP(=O)(O)OP(=O)(O)OC[C@H]1O[C@@H](n2cnc3c(N)ncnc32)[C@H](O)[C@@H]1OP(=O)(O)O)C(O)C(=O)NCCC(=O)NCCS (stereo not given in full)
inactive: all assays above

CCC(C)[C@@H](N)C(=O)O (stereo not given in full)
inactive: all assays above

COC(=O)C(CN)c1c[nH]c2ccc(OC)cc12 (stereo not given)
inactive: all assays above

Cc1ncc(COP(=O)(O)O)c(CN)c1O
inactive: all assays above

COc1ccc(/C=C/C(=O)O)cc1
inactive: all assays above

CCSc1ccc2c(c1)N(CCCN1CCN(C)CC1)c1ccccc1S2
inactive: all assays above

CCCCCCCCCCCC(=O)OCC(O)CO (stereo not given)
inactive: all assays above

COc1cc(S(C)=O)ccc1-c1nc2ncccc2[nH]1 (stereo not given)
inactive: all assays above

CC1=CCC2CC1C2(C)C (stereo not given)
inactive: all assays above

NCC[C@H](O)C(=O)N[C@@H]1C[C@H](N)[C@@H](O[C@H]2O[C@H](CN)CC[C@H]2N)[C@H](O)[C@H]1O[C@H]1O[C@H](CO)[C@@H](O)[C@H](N)[C@H]1O
inactive: all assays above

Cc1ccccn1
inactive: all assays above

FCOC(C(F)(F)F)C(F)(F)F
inactive: all assays above

CNC(=O)c1c(I)c(C(=O)NCC(=O)Nc2c(I)c(C(=O)O)c(I)c(C(=O)NCCO)c2I)c(I)c(N(C)C(C)=O)c1I
inactive: all assays above

N=C(N)n1cccn1
inactive: all assays above

ClC(Cl)Cl
inactive: all assays above

O=C1c2ccccc2CN2C(=O)c3ccccc3CN12
inactive: all assays above

OCl
inactive: all assays above

CC(=O)Nc1c(I)c(C(=O)O)c(I)c(N(C)C(C)=O)c1I
inactive: all assays above
